Source: PubChem
Hits are enriched below; roughly 21% of the tested compounds scored in any of these assays.
Shiga inhibitor: Shiga toxin inhibition. actives 9.2% (n = 290,000). inhibition, % at 38.7 µM. AID 2315. Vero cells, Shiga toxin protein synthesis inhibition reporter; in the data active means inhibition mostly above about 28%, no sharp cut-off; inactive means mostly below about 43%; further: 0% is about no effect
NS1 inh: blocks influenza NS1 protein function; actives 0.4% (n = 270,000); AID 2326; Potency, µM (titrated, usually from 46.1 µM), for the others: at the highest dose activity, positive = more growth; calls by dose curve; further: potency means the concentration at half of the fitted maximal effect; actives are rising curves; nearly all actives have a fitted effect of over 50% in size
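Compounds were scored for reversing the slow growth caused by influenza A NS1 in S. cerevisiae, measured by optical density at 600 nm. Assay medium contained 2% galactose at pH 6.0; NS1-free yeast of the same strain were the positive control.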
Pf growth 48h: inhibits P. falciparum growth in the first generation, 48 h. actives 5.9% (n = 310,000). AID 504832. Potency, µM (series often up to 28.7 µM), inactives show top-dose activity change, negative = inhibition, actives largely listed as inhibitors. P. falciparum luciferase growth in erythrocytes, 48 h; further: potency means the concentration at half of the fitted maximal effect; on the % scale 0 is the no-effect control and ±100 the full control effect
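In quantitative HTS format, infected erythrocytes bearing luciferase-reporter parasites were treated for a single generation at 37 C. Luminescence after adding detection reagent served as the growth measure.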
Pf growth 96h: inhibits malaria parasite growth, 96 h. P. falciparum luciferase reporter growth, 96 h. Potency, µM (top dose mostly 28.7 µM), for inactives: at the top dose activity change, negative = inhibition, usual class: inhibitors. actives 6.9% (n = 320,000). AID 504834; further: potency means the concentration at half of the fitted maximal effect; on the % scale 0 is the no-effect control and ±100 the full control effect
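Erythrocytes infected with luciferase-expressing P. falciparum were dispensed at 2% hematocrit and 0.05% parasitemia (final), then incubated with compounds 96 hours at 37 C in 5% CO2. Luminescence after detection reagent addition reported growth.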
Cycloheximide cs: counter-screen hit for Shiga toxin inhibitors, cycloheximide; actives 12% (n = 300,000); max response, %; cell reporter, cycloheximide protein synthesis inhibition counterscreen; in the data active means max response mostly above about 13%, no sharp cut-off; inactive means mostly below about 14%; further: read at 38.3 µM for the half of the compounds with a filed dose; 0% is about no effect
The depositor's hits bear a star; ? = inconclusive; nt = no result shown; ! = not active in a repeat. Unless noted, the call rests on the fitted dose curve; in most records, active means well fitted inhibition curve with a large enough effect; inconclusive means small, poorly fitted or top-dose-only effect, or another doubt; inactive means no such curve, though single readings can be large or run the other way.

SMILES	Shiga inhibitor	NS1 inh	Pf growth 48h	Pf growth 96h	Cycloheximide cs
Oc1ccc(-c2nccc(-c3cccs3)n2)cc1	133.1*	-68.3%	91.7%	98.0%	58.3*
Cc1ccc(C)c(NC(=O)C2CCCN(c3cnccn3)C2)c1 (stereo not given)	-4.8	2.3%	-0.1%	85.8%	-6.8
O=c1[nH]c2ccsc2c(=O)n1CCO	-6.1	-0.6%	19.8%	12.9%	-1.9
CCC(C)(C)NC(=O)CSc1nc(Cc2ccccc2)nc2ccccc12	-2.5	6.7%	?	?	1.3
COc1ccccc1CNC(=S)NCc1ccc(F)cc1	3.2	-57.1%	?	?	8.7
Nn1c(-c2ccc(F)cc2)nc2ccccc2c1=O	8.6	3.3%	29.3%	?	10.1
CCOC(=O)CSc1nnc(-c2ccc(S(=O)(=O)N3CCOCC3)cc2)n1-c1ccccc1	1.3	-10.0%	7.38µM*	nt	-0.3
CC1=CC(C)(C)N(S(=O)(=O)c2ccc(C)cc2)c2cc(C)ccc21	13.9	-103.4%	nt	9.28µM*	-0.8
Clc1ccc(C[n+]2cc(-c3ccccc3)n3c2CCCCC3)c(Cl)c1	-5.2	-3.3%	0.738µM*	2.62µM*	-10.4
CCOC(=O)c1csc(-n2nc(C)cc2C(F)(F)F)n1	37.6	0.8%	?	10.9%	33.0*
N/C(=N\OC(=O)C12CC3CC(CC(C3)C1)C2)c1ccccn1	42.8*	-21.7%	?	-26.9%	41.1*
CN1/C(=C\C(=O)c2cccs2)C(C)(C)c2ccccc21	16.0	-23.0%	9.28µM*	21.3%	24.6*
CC(=O)Nc1ccc(S(=O)(=O)N2CCN(c3nc(NC4CCCC4)c4ccccc4n3)CC2)cc1	-19.1	-15.6%	2.08µM*	?	-5.7
S=C(NCCc1ccccc1)N1CCN(C23CC4CC(CC(C4)C2)C3)CC1	-6.3	nt	9.28µM*	88.6%	-5.2
CC(NCc1ccccc1Cl)C(O)c1ccccc1 (stereo not given)	19.1	-7.8%	9.28µM*	7.38µM*	20.0
CC12CN(C(=S)Nc3ccccc3)CC(C)(CN(C(=S)Nc3ccccc3)C1)C2=O	-12.3	-2.3%	?	20.5%	12.8
COc1ccc(C(=O)NCC2(c3ccccc3)CCOCC2)cc1[N+](=O)[O-]	-8.1	-4.6%	-24.2%	?	0.8
CC(C)C[C@H](NC(=O)OC(C)(C)C)C(=O)N[C@@H](CO)[C@H](O)[C@@H]1C[C@@H]1C(=O)N1CCCC1	4.0	15.0%	0.0%	?	-1.9
CSCCC(NC(=O)c1cccc([N+](=O)[O-])c1)C(=O)O (stereo not given)	-1.7	9.8%	27.3%	-1.8%	-3.5
Nc1ccccc1-c1ccccc1N	3.7	12.4%	0.0%	0.0%	9.3
S=C(NCc1ccccc1)Nc1ccc2ccccc2c1	101.9*	13.9%	19.9%	?	76.1*
COC(=O)[C@@H](NCc1cccc(CN([C@H](C(=O)OC)C(C)C)S(C)(=O)=O)c1)C(C)C	-0.7	0.9%	?	14.7µM*	0.9
O=C1C2=C(Nc3cc([N+](=O)[O-])ccc3N2)O[C@@H]1c1c[nH]c2ccc(COc3ccccc3)cc12	nt	12.8%	nt	nt	nt
CCOC(=O)c1nnn(-c2nn3nnnc3c3ccccc23)c1C	31.4	-3.7%	0.928µM*	-29.4%	1.5
C[C@@H]1O[C@@H](O[C@H]2CC[C@@H](O[C@H]3[C@H](O)C[C@H](c4ccc5c(c4O)C(=O)C4=C(C5=O)[C@@]5(O)C(=O)C[C@](C)(O[C@H]6CC[C@H](O[C@H]7C=CC(=O)[C@H](C)O7)[C@H](C)O6)C[C@@]5(O)C=C4)O[C@@H]3C)O[C@H]2C)C=CC1=O	-20.7	nt	nt	nt	-18.1
SMILES	Shiga inhibitor	NS1 inh	Pf growth 48h	Pf growth 96h	Cycloheximide cs
CCC(=Nc1ccccc1OC)C1=C(O)CC(c2ccccc2)CC1=O (stereo not given)	21.3	nt	-23.4%	0.415µM*	-9.5
O=C(NCC(c1cccnc1)N1CCN(c2ccccc2F)CC1)c1ccccc1 (stereo not given)	-1.4	-52.4%	?	?	-0.6
CCNC(=S)Nc1ccc(Cl)cc1	12.3	10.9%	0.6%	-15.9%	-1.0
C/C(=N\NC(=O)c1ccccc1)c1ccccc1F	86.6*	-5.5%	423.7%	408.2%	25.6*
Cc1sc2ccccc2c1CC1=NCCN1	nt	-5.2%	?	8.49µM*!	nt
O=C(NCC1OCCc2ccccc21)c1ccc(NC(=O)c2cccc(Br)c2)cc1 (stereo not given)	-9.0	13.3%	?	-20.5%	-2.1
O=C(c1ccc(F)cc1)[C@@H]1[C@@H](C(=O)c2ccccc2)[C@@]2(C(=O)Nc3ccccc32)[C@H]2c3ccccc3C=CN12	16.0	22.7%	?	5.22µM*	10.9
C=C(C)CNC(=S)N/N=C1\CCCCc2ccccc21	-3.8	-27.1%	?	14.7µM*	4.3
CCC(=Nc1ccccc1O)C1=C(O)CC(c2ccccc2)CC1=O (stereo not given)	34.0	-84.0%	?	?	10.8*
c1ccc2c(c1)NCC1CCCN21 (stereo not given)	16.5	-2.7%	?	23.4%	12.2
COc1ccc(N(CC(=O)NC2CCCC2)S(=O)(=O)c2ccc(NC(C)=O)cc2)cc1	-9.4	-0.9%	?	0.0%	-2.9
CCN(CC(=O)NCc1ccc(Cl)cc1)C(=O)CNS(=O)(=O)c1ccc(NC(C)=O)cc1	19.7	-32.1%	11.7µM*	?	6.4
COc1ccccc1NC(=O)Nc1nc(CC(=O)Nc2ccc(OC)c(OC)c2)cs1	nt	nt	?	5.22µM*	nt
COc1ccc(CN(CCC(c2ccccc2)c2ccc(OC(C)C)cc2)C(=O)CCl)cc1OC (stereo not given)	-8.6	1.7%	?	3.7µM*	9.7
O=C(Nc1nc(-c2ccc3ccccc3c2)cs1)c1ccc(N2C(=O)CCC2=O)cc1	-7.0	17.3%	-6.6%	-19.0%	-2.8
Cc1ccc(C(=O)CCC(=O)Nc2ccc(C)cn2)cc1	nt	nt	3.3%	2.7%	nt
CC(/C=N/NC(=O)c1cc(C(C)(C)C)[nH]n1)=C\c1ccccc1	11.3	3.1%	?	?	2.5
O=C(Nc1ccc(O)c(-c2nc3ccccc3s2)c1)c1cccs1	8.7	7.4%	-3.7%	2.1%	0.2
CCOC(=O)NC(=S)Nc1ccc(C(C)(C)C)cc1	79.9*	-0.8%	?	?	33.4*
COc1cccc(NC(=O)[C@@H](NC(=O)N2C[C@H]3C[C@@H](C2)c2cccc(=O)n2C3)C(C)C)c1	2.0	12.7%	17.2%	8.3%	-2.2
O=C(OCC(=O)N1CCN(c2ccccc2)CC1)c1ccc(Cl)cc1[N+](=O)[O-]	nt	nt	4.8%	9.7%	nt
Cc1[nH]c2ccccc2c1C1(O)C(=O)N(Cc2ccc3c(c2)OCO3)c2ccccc21 (stereo not given)	12.0	-194.1%	-21.0%	13.1µM*	-2.3
COc1cc(-c2nc(Cc3c(F)cccc3Cl)no2)cc(OC)c1OC	-14.2	?	11.7µM*	?	2.2
N=C(CC(O)COc1ccccc1-c1ccccc1)N1CCCCC1 (stereo not given)	1.9	nt	nt	nt	-0.9
COc1ccc(CN2CCNCC2)cc1	-6.5	-1.6%	175.3%	43.4%	-0.6
N/C(=N\OC(=O)C12CC3CC(CC(C3)C1)C2)c1cccnc1	17.4	-2.3%	?	?	19.4*
CC(C)(C)C(=O)Cn1ncc(NC2CC2)c(Br)c1=O	14.3	13.6%	22.0%	17.5%	12.6*
